This note sets out measurements from PubChem BioAssay (NCATS).

Holding throughout (assay): qHTS profiling for inhibitors of Plasmodium falciparum proliferation (AID 504749); note: nearly all actives have a fitted effect of over 60% in size
Common to all, as to settings: P. falciparum in erythrocytes, SYBR Green DNA, 72 h; series mostly up to 28.7 µM

In one assay the test system is DFO2036. In short, it runs like this:
(§1)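 P. falciparum-infected erythrocytes (0.3% parasitemia, 2.5% hematocrit) incubated with compound 72 h at 37 C, 5% CO2. Parasite DNA detected by SYBR Green after lysis, overnight at room temperature; normalised to 0.29 uM artemisinin and DMSO.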

The next assay has as its system DIV17. The method in brief: as §1
Another assay relates to DIV30. The method in brief:
as §1

The test system of the next assay is FAB9. In short, it runs like this: as §1
For the next assay, the system named is Dd2. In short, it runs like this: as §1
Another assay deals with ECU. The method in brief: as §1
The subject of another assay is GB4. In short, it runs like this:
as §1

In another assay the test system is HB3. In short, it runs like this: as §1
The next assay relates to DIV14. In short, it runs like this: as §1

Results filed as inconclusive are left out. Calls of active or inactive are those of the source. Calls come from the whole dose curve; as a rule, active = well fitted inhibition curve with a large enough effect; inconclusive = small, poorly fitted or top-dose-only effect; inactive = flat fitted curve, though single readings scatter.
Potency is the fitted concentration of half-maximal effect.

`Oc1cccc(O)c1O`: the Potency result with DFO2036, in the assay on DIV30 and with FAB9 was “inactive” throughout. In addition, in the assay on DIV17, the Potency is 9.53 µM (active).

Turning to `CN(C)C(=O)CCSC(SCCC(=O)O)c1cccc(/C=C/c2ccc3ccc(Cl)cc3n2)c1` (stereo not given), the Potency entry in the assay on FAB9 is “inactive”.

On to `Cc1cc(-c2ccc(N=Nc3c(S(=O)(=O)O)cc4cc(S(=O)(=O)O)cc(N)c4c3O)c(C)c2)ccc1N=Nc1c(S(=O)(=O)O)cc2cc(S(=O)(=O)O)cc(N)c2c1O`, for which the Potency result in the assay with DFO2036, with DIV30, in the assay on Dd2, in the assay with ECU, with FAB9 and in the assay with GB4 was “inactive” in each case. Further, the Potency entry in the assay on HB3 was “inactive”.

`Cn1c(O)c(N=NC(N)=S)c2ccccc21`: the Potency entry in the assay with FAB9 is “inactive”.

Take `CN(C)CCC=C1c2ccccc2C(C)(C)c2ccccc21`: the Potency is 6.75 µM (active) in the assay on DIV14, 6.75 µM (active) with DIV17 and 13.5 µM (active) with GB4. Besides, the Potency entry in the assay on FAB9 and with HB3 was “inactive” in each case.

Regarding `Oc1ccc(Cl)c2c1CCC2`, the Potency entry in the assay on DFO2036, in the assay with DIV14, in the assay on DIV30, with Dd2, in the assay on ECU and in the assay with FAB9 was “inactive” each time. For the same compound, the Potency entry in the assay with GB4 and in the assay on HB3 was “inactive” each time.

On to `N[C@@H](Cc1cc(I)c(Oc2ccc(O)c(I)c2)c(I)c1)C(=O)O`, for which, in the assay with DIV14, the Potency was 13.5 µM (active). Besides, the Potency result in the assay on FAB9 and with HB3 was “inactive” throughout.

In the case of `Nc1ccc(N=Nc2ccccc2)c(N)n1`, the Potency entry with DFO2036, in the assay on DIV14, with DIV17, with DIV30, in the assay with Dd2 and with HB3 was “inactive” each time. Moreover, the Potency in the assay with GB4 is 13.5 µM (active).

For `C=CCOc1ccc(CC(=O)O)cc1Cl`, the Potency result in the assay with DFO2036, with DIV14, in the assay on DIV17, in the assay on DIV30, in the assay on Dd2 and in the assay on ECU was “inactive” throughout. Moreover, the Potency result in the assay on FAB9, in the assay with GB4 and in the assay with HB3 was “inactive” in each case.

Take `CS(=O)(=O)c1ccc([C@@H](O)[C@@H](COC(=O)CN)NC(=O)C(Cl)Cl)cc1`: the Potency entry in the assay with DIV14, in the assay on DIV17, in the assay with DIV30, in the assay on ECU, with FAB9 and with HB3 was “inactive” in each case. Further, the Potency with Dd2 was 6.31 µM (active).

Regarding `CC(CN(C)C)CN1c2ccccc2Sc2ccc(C(F)(F)F)cc21` (stereo not given), the Potency with DFO2036 was 10 µM (active); in the assay on DIV14 it was 5.36 µM (active); in the assay with DIV17, 3.01 µM (active); in the assay on Dd2, 3.55 µM (active). In the assay with FAB9, the Potency result was “inactive”.

For the compound `NC(=O)CC[C@@H]1NC(=O)[C@H](Cc2ccccc2)NC(=O)[C@H](Cc2ccc(O)cc2)NC(=O)[C@@H](N)CSSC[C@@H](C(=O)N2CCC[C@H]2C(=O)N[C@@H](CCCN=C(N)N)C(=O)NCC(N)=O)NC(=O)[C@H](CC(N)=O)NC1=O`, the Potency result with DIV14, in the assay on DIV30, with Dd2 and with FAB9 was “inactive” throughout.

For the compound `CC/C=C\C/C=C\C/C=C\CCCCCCCC(=O)O`, the Potency result in the assay on DFO2036, with DIV17, in the assay with DIV30, in the assay with Dd2, with ECU and in the assay on FAB9 was “inactive” in each case. Besides, the Potency entry with GB4 and in the assay with HB3 was “inactive” in each case.

On to `OC1OC[C@@H](O)[C@H](O)[C@@H]1O` (stereo not given in full), for which the Potency entry in the assay on DFO2036, in the assay with DIV14, in the assay with DIV17, with DIV30, in the assay on Dd2 and with ECU was “inactive” in each case. The Potency result with FAB9, with GB4 and with HB3 was “inactive” in each case.

Regarding `CCOC(=O)[C@@H](N)CS`, the Potency result with DFO2036, in the assay on DIV14, with DIV17, with DIV30, in the assay with Dd2 and with ECU was “inactive” each time. In addition, the Potency entry in the assay on FAB9, in the assay with GB4 and in the assay with HB3 was “inactive” throughout.

Take `NC(N)=NCC1COc2ccccc2O1` (stereo not given): the Potency entry in the assay with DIV14, in the assay on DIV30, in the assay with ECU and in the assay on FAB9 was “inactive” each time.

Consider `CCOC(=O)C1=C(COCCN)NC(C)=C(C(=O)OC)C1c1ccccc1Cl` (stereo not given), for which the Potency result in the assay with DFO2036, in the assay on DIV30, with FAB9 and in the assay on HB3 was “inactive” throughout. In the assay on DIV14, the Potency is 12 µM (active).

As for `O=C(Nc1ccc(O)cc1)c1ccccc1O`, the Potency result in the assay on DFO2036, with DIV14, in the assay with DIV17, in the assay with Dd2, in the assay on FAB9 and with GB4 was “inactive” throughout. Besides, in the assay with HB3, the Potency entry was “inactive”.

As for `O=C1CCC(c2ccccc2)(C2CCN(Cc3ccccc3)CC2)C(=O)N1` (stereo not given), the Potency result in the assay on DFO2036, with DIV30, with ECU, in the assay with FAB9 and with HB3 was “inactive” each time.

As for `CCCC(CCC)C(=O)OC1C[C@H]2CC[C@@H](C1)[N+]2(C)C` (stereo not given in full), the Potency in the assay with ECU is 7.94 µM (active). Also, the Potency result in the assay on FAB9 is “inactive”.
